Data published in PubChem BioAssay (Tox21).
Inconclusive results are not listed. A call without a number means that no potency is given here. More than one record can exist for a structure, and the calls need not agree. The source made the active and inactive calls. Unless noted, calls come from the whole dose curve; as a rule, active = well fitted curve in the direction sought with a large enough effect in the repeat runs; inconclusive = weak or mixed curves; inactive = no such curve, though single readings can be large; an effect the other way counts as inactive or inconclusive.

Assays:
[1] = A CellTox Green Cytotoxicity Assay to monitor cytotoxicity in HEK293 cells - 32 hour (AID 1224881); note: nearly all actives have a fitted effect of over 40% in size
Method in brief: (§1)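 Seeding of HEK293 cells together with cytotoxicity dye preceded a 5 h incubation at 37 C/5% CO2. Test compounds in DMSO were then added and fluorescence monitored across 40 h.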

[2] = A CellTox Green Cytotoxicity Assay to monitor cytotoxicity in HepG2 cells - 0 hour (AID 1224882); note: nearly all actives have a fitted effect of over 35% in size
Method in brief: (§2)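 Nonlytic assay: viable cells exclude the dye, so fluorescence scales with cell death. HepG2 at 600 cells/well, compounds added after 5 h, signal read across 40 h.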

[3] = A CellTox Green Cytotoxicity Assay to monitor cytotoxicity in HepG2 cells - 32 hour (AID 1224883); note: nearly all actives have a fitted effect of over 50% in size
Method in brief: as §2

[4] = A CellTox Green Cytotoxicity Assay to monitor cytotoxicity in HEK293 cells - 8 hour (AID 1224884); note: nearly all actives have a fitted effect of over 35% in size
Method in brief: as §1

[5] = qHTS RealTime-Glo MT Cell Viability Assay in HEK293 cells - 24 hour (AID 1224886); note: top concentration of the series differs between compounds; nearly all actives have a fitted effect of over 50% in size
Method in brief: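 HEK293 cells seeded with NanoLuc/prosubstrate reagent, rested 5 h at 37 C, then dosed and kept at 37 C up to 40 h. Nonlytic real-time luminescence from viable cells read at 0, 8, 16, 24, 32 and 40 h.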

[6] = qHTS RealTime-Glo MT Cell Viability Assay in HEK293 cells - 8 hour (AID 1224887); note: top concentration of the series differs between compounds; nearly all actives have a fitted effect of over 50% in size
Method in brief: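 Tox21 screen in HEK293 using RealTime-Glo MT chemistry, with cells and reagent co-dispensed. Luminescence proportional to viable cell number was captured at intervals during 40 h compound exposure at 37 C.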

[7] = A CellTox Green Cytotoxicity Assay to monitor cytotoxicity in HEK293 cells - 16 hour (AID 1224888); note: nearly all actives have a fitted effect of over 35% in size
Method in brief: as §1

[8] = qHTS RealTime-Glo MT Cell Viability Assay in HepG2 cells - 0 hour (AID 1224889); note: nearly all actives have a fitted effect of over 50% in size; note: potency is the fitted concentration of half-maximal effect
Method in brief: (§3)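 HepG2 cells (600/well) were dispensed with RealTime-Glo reagents, incubated 5 h at 37 °C, then treated with compounds in DMSO for up to 40 h. Nonlytic NanoLuc luminescence reflecting viable cells was read at each stated time point.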

[9] = A CellTox Green Cytotoxicity Assay to monitor cytotoxicity in HepG2 cells - 8 hour (AID 1224890); note: nearly all actives have a fitted effect of over 45% in size
Method in brief: as §2

[10] = qHTS assay to identify small molecule antagonists of the estrogen receptor alpha (ER-alpha) signaling pathway using the BG1 cell line in the presence of 0.1 nM 17-beta-estradiol - cell viability counter screen (AID 1259241); note: nearly all actives have a fitted effect of over 40% in size
Method in brief: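 Cytotoxicity counter-screen: live-cell protease activity measured by fluorescence (30 min reagent step) in the same wells. Cells were VM7Luc4E2 with endogenous ER-alpha and ERE-driven luciferase, treated 22 hr at 37C alongside 0.1 nM 17beta-estradiol final.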

[11] = qHTS assay to identify small molecule antagonists of the androgen receptor (AR) signaling pathway using the MDA cell line in the presence of 0.5 nM R1881 - cell viability counter screen (AID 1259242); note: nearly all actives have a fitted effect of over 45% in size
Method in brief: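 R1881 at 0.5 nM final stimulated MDA-kb2 cells during 16 hr compound treatment at 37C. Cytotoxicity read: CellTiter-Fluor fluorescence after 30 min.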

[12] = qHTS assay to identify small molecule phospholipidosis (PLD) inducers (AID 1259344; active = well fitted curve in the direction sought with a large enough effect; an effect the other way counts as inactive or inconclusive)
Method in brief: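 HepG2 cells grown on collagen I take up LipidTOX Red while exposed to compound for 24 h; after fixation they are imaged at 20x and pit metrics are extracted.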

[13] = qHTS assay to identify small molecule HDAC inhibitors (AID 1259364);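 note: wild-type HCT-116 cells with endogenous class I/II HDAC activity; top concentration of the series differs between compounds; nearly all actives have a fitted effect of over 45% in size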
Method in brief: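 Relative class I and II HDAC activity is taken from the luminogenic signal in HCT-116 cells, with compound exposure 2 hr and reagent development 30 min at room temperature.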

[14] = qHTS assay to identify small molecule HDAC inhibitors - cell viability counter screen (AID 1259365)
Method in brief: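 CellTiter-Glo luminescence (30 min, room temperature) reported viability after a 2 h compound exposure at 37 C. Cells: wild-type HCT-116, 1,500 per well, seeded the night before.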

[15] = qHTS assay to identify small molecule agonists of the sonic hedgehog signaling (Shh) pathway - cell viability counter screen (AID 1259366); note: nearly all actives have a fitted effect of over 50% in size; note: potency is the fitted concentration of half-maximal effect
Method in brief: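 Cytotoxicity counter screen: CellTiter-Fluor reagent added after 23 h compound exposure, then 1 h at 37C and fluorescence read. Cells were 3T3 Gli1-Luc, seeded 2,000 per well and dosed 4 h post-plating.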

[16] = qHTS assay to identify small molecule agonists of the sonic hedgehog signaling (Shh) pathway (AID 1259368; calls by dose curve;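 note: NIH/3T3-derived 3T3Gli1-Luc cells carrying a stable Gli1-driven firefly luciferase reporter; series mostly up to about 92 µM; nearly all actives have a fitted effect of over 15% in size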)
Method in brief: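 Mouse fibroblast (NIH/3T3) reporter cells with stably integrated Gli1-Luc were treated 24 hr with compound; firefly luciferase luminescence served as the read-out.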

[17] = target: Androgen receptor (Homo sapiens) (UniProt P10275); test: qHTS assay to identify small molecule antagonists of the androgen receptor (AR) signaling pathway using the MDA cell line in the presence of 0.5 nM R1881 (AID 1259243); note: nearly all actives have a fitted effect of over 50% in size; note: potency is the fitted concentration of half-maximal effect
Method in brief: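 We exposed MDA-kb2 cells to compounds under 0.5 nM R1881 stimulation for 16 hr at 37C and quantified MMTV-driven luciferase by luminescence.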

[18] = qHTS RealTime-Glo MT Cell Viability Assay in HepG2 cells - 16 hour (AID 1224885); note: nearly all actives have a fitted effect of over 50% in size
Method in brief: as §3

[19] = qHTS assay to identify small molecule antagonists of the sonic hedgehog signaling (Shh) pathway - cell viability counter screen (AID 1259367); note: nearly all actives have a fitted effect of over 55% in size; note: potency is the fitted concentration of half-maximal effect
Method in brief: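 After a 4 hr settling period, 3T3 Gli1-Luc cells were treated with DMSO-dissolved chemicals and conditioned medium, kept 24 hr at 37C in 5% CO2, and assayed for viability by CellTiter-Fluor fluorescence following 1 hr reagent incubation.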

[20] = target: Estrogen receptor (Homo sapiens) (UniProt P03372); test: qHTS assay to identify small molecule antagonists of the estrogen receptor alpha (ER-alpha) signaling pathway using the BG1 cell line in the presence of 0.1 nM 17-beta-estradiol (AID 1259244); note: nearly all actives have a fitted effect of over 50% in size
Method in brief: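 VM7Luc4E2; 4xERE-luciferase; 0.1 nM E2 final; 22 h co-incubation, 37C; ONE-Glo luminescence after 30 min at room temperature.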

Chain of Estrogen receptor (Homo sapiens) (P03372 whole entry, looked up): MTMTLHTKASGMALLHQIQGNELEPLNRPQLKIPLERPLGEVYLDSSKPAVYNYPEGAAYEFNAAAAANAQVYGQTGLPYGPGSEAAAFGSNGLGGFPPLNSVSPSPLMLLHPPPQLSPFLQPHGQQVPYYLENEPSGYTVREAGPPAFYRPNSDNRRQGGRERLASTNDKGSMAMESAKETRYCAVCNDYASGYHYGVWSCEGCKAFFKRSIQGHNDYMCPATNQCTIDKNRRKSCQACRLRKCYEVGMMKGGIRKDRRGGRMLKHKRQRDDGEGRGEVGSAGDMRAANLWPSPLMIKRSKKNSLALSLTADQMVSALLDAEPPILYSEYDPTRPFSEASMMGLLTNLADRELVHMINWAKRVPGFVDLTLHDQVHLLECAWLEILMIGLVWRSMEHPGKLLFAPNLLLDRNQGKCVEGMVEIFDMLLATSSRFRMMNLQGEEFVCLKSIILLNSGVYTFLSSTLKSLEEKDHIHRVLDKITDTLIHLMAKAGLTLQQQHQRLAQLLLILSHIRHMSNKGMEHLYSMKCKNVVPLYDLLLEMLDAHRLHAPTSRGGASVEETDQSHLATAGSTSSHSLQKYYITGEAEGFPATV
Chain of Androgen receptor (Homo sapiens) (P10275 whole entry, looked up): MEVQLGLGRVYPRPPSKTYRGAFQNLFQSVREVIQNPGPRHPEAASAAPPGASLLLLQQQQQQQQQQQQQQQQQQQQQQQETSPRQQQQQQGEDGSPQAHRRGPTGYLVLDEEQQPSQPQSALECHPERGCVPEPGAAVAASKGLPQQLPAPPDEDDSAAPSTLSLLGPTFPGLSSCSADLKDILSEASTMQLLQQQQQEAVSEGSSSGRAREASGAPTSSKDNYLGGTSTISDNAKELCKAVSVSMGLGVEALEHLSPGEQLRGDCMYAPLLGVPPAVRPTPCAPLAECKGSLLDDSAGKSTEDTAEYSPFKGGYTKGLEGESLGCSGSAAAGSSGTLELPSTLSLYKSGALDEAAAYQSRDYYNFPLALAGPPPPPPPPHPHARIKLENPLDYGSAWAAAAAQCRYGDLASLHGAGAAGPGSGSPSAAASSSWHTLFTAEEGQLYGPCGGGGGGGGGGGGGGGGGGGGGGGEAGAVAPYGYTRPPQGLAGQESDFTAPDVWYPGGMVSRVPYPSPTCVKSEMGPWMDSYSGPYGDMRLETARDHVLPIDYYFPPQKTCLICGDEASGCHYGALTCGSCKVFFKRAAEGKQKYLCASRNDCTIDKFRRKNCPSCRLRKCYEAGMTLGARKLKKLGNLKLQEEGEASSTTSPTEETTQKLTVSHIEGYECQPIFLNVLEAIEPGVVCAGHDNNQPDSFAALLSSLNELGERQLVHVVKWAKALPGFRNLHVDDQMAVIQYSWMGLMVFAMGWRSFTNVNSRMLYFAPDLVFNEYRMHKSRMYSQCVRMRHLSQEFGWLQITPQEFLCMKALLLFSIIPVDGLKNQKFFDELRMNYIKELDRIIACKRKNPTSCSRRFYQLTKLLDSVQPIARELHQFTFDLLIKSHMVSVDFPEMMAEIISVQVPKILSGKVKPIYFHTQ

Structure (SMILES)	Potency [1]	outcome [2]	Potency [3]	outcome [4]	Potency [5]	Potency [6]	Potency [7]	Potency [8]	outcome [9]	Potency [10]	Potency [11]	outcome [12]	Potency [13]	outcome [14]	Potency [15]	outcome [16]	Potency [17]	Potency [18]	Potency [19]	Potency [20]
CCOC(=O)c1ccc(N)cc1	inactive	inactive	inactive	inactive	inactive	inactive	inactive	inactive	inactive	inactive	inactive	inactive	inactive	inactive	inactive	inactive	–	–	–	–
CN/C(=C\[N+](=O)[O-])NCCSCc1csc(CN(C)C)n1	inactive	inactive	inactive	inactive	inactive	inactive	–	inactive	–	inactive	inactive	inactive	inactive	inactive	inactive	inactive	inactive	–	–	–
CC(C)=CCl	inactive	inactive	inactive	inactive	inactive	inactive	–	inactive	–	inactive	inactive	–	inactive	inactive	inactive	inactive	–	inactive	inactive	–
O=C1C(c2[nH]c3ccccc3c2O)=Nc2ccccc21	inactive	inactive	inactive	inactive	inactive	inactive	inactive	inactive	inactive	inactive	inactive	inactive	inactive	inactive	inactive	inactive	–	–	inactive	–
Cc1ccc([N+](=O)[O-])cc1S(=O)(=O)O	inactive	inactive	inactive	inactive	inactive	inactive	inactive	inactive	inactive	inactive	inactive	–	–	inactive	inactive	inactive	inactive	–	inactive	–
CN1C(=O)CC[C@H]1c1cccnc1	inactive	inactive	inactive	inactive	inactive	inactive	inactive	inactive	inactive	inactive	inactive	inactive	inactive	inactive	inactive	inactive	–	–	–	–
CCOCCOCCOCCO	inactive	inactive	inactive	inactive	inactive	inactive	inactive	inactive	inactive	inactive	inactive	–	–	inactive	inactive	inactive	–	–	inactive	–
CCCCCCCCCCCC(=O)OC	inactive	inactive	inactive	inactive	inactive	inactive	inactive	inactive	–	inactive	inactive	–	–	inactive	inactive	inactive	–	–	inactive	–
COc1ccc(N)c(C)c1	inactive	inactive	inactive	inactive	inactive	inactive	inactive	inactive	inactive	inactive	inactive	–	inactive	inactive	inactive	inactive	–	–	inactive	–
O=C1c2ccccc2CCc2ccccc21	inactive	inactive	–	inactive	inactive	inactive	inactive	inactive	–	inactive	inactive	–	–	inactive	inactive	inactive	–	inactive	–	–
COc1ccc(C)cc1N	inactive	inactive	–	inactive	inactive	inactive	inactive	inactive	–	inactive	inactive	–	inactive	inactive	inactive	inactive	inactive	inactive	inactive	inactive
CCCCCCCCCCCCCCCC(=O)OC(C)C	inactive	inactive	–	inactive	inactive	inactive	–	inactive	inactive	inactive	inactive	inactive	inactive	inactive	inactive	inactive	–	inactive	–	–
CC(CCl)OP(=O)(OC(C)CCl)OC(C)CCl (stereo not given)	inactive	inactive	–	inactive	inactive	inactive	–	inactive	–	inactive	inactive	–	inactive	inactive	inactive	inactive	–	–	inactive	–
CC(O)CC(C)(C)O (stereo not given)	inactive	inactive	–	inactive	inactive	inactive	inactive	inactive	inactive	inactive	inactive	–	–	inactive	inactive	inactive	–	inactive	inactive	–
CCCCOC(=O)c1ccc(N)cc1	inactive	inactive	–	inactive	inactive	inactive	–	24.2 µM (active) and inactive	–	inactive	inactive	inactive	inactive	inactive	inactive	inactive	–	inactive	inactive	–
CC(=O)OCCOC(C)=O	inactive	inactive	–	inactive	inactive	inactive	–	inactive	inactive	inactive	inactive	–	inactive	inactive	inactive	inactive	–	inactive	inactive	inactive
CCOCC(=O)O	inactive	inactive	–	inactive	inactive	inactive	–	inactive	inactive	inactive	inactive	–	inactive	inactive	inactive	inactive	–	inactive	inactive	–
C=C(C)C(=O)OCC(C)C	inactive	inactive	–	inactive	inactive	inactive	inactive	inactive	–	inactive	inactive	–	–	inactive	27.7 µM (active) and inactive	inactive	–	inactive	7.8 µM (active) and inactive	inactive
OCc1cccc(Oc2ccccc2)c1	inactive	inactive	–	inactive	inactive	inactive	–	inactive	inactive	inactive	inactive	–	inactive	inactive	inactive	inactive	31.1 µM (active)	inactive	inactive	–
C=CCCCCCCCCC(=O)O	inactive	inactive	–	inactive	inactive	inactive	–	inactive	–	inactive	inactive	inactive	inactive	inactive	inactive	inactive	–	–	–	–
CCO[Si](CCC#N)(OCC)OCC	inactive	inactive	–	inactive	inactive	inactive	inactive	inactive	–	inactive	inactive	–	inactive	inactive	inactive	inactive	–	inactive	inactive	–
Cc1ccc2ncccc2c1	inactive	inactive	–	inactive	inactive	inactive	–	inactive	inactive	inactive	inactive	–	–	inactive	inactive	inactive	–	inactive	–	inactive
C=CCc1ccc(OC)c(OC)c1	inactive	inactive	–	inactive	inactive	inactive	inactive	inactive	–	inactive	inactive	–	–	inactive	inactive	inactive	–	inactive	–	–
